Drawing on ChEMBL document CHEMBL4513216, “Probing the Open Global Health Chemical Diversity Library for Multistage-Active Starting Points for Next-Generation Antimalarials” (ACS Infect Dis, 2020), this text covers INHIBITION for 104 compounds.

The structures appear in SMILES notation. Among all 65,000 compounds or so, about 2,100 (3.2%) showed an effect of 50% or more. The median lay at about -52%. Many of the other results were omitted from the sample, so strong results are more common in it than they were.

The assay relates to Plasmodium falciparum. In words: Screen against P. falciparum Asexual Blood Stage (ABS), at 5uM. Conditions: tested at 5 uM. Type of assay: functional, Dd2.
With `COc1ccc(F)c(CN2CC(=O)N(c3ccccc3C)CC2C)c1` (centres undefined), the INHIBITION is listed as 9.59%.
On to `COc1ccc2c(c1)C(=O)NC1(CC2)CCN(Cc2ccncc2)C1` (centres undefined), for which the INHIBITION is recorded as -28.2%.
`Cc1occc1C(=O)N1CCCC(c2nncn2C)C1` (centres undefined): the INHIBITION came out at -65.6%.
To `Cc1ncc(CN2CCC(CNS(=O)(=O)C3CC3)C2)cn1` (centres undefined) belongs -131%; to `CS(=O)(=O)N1CCN(C(=O)C2CSCCC(=O)N2)CC1` (centres undefined), -38.6%.
Then `Cc1ccc(CNCC2CCCN2c2cccnn2)s1` (centres undefined), with 46.6%; and `Cc1ncsc1CN1C[C@H](NC(=O)C2CCOCC2)[C@@H](C(C)C)C1`, with -21.1%; and `CNc1cccc(C2CCCN(C(=O)c3cscn3)C2)n1` (centres undefined), with -9%.
For the compound `CCOc1cc(CN(C)CCC(=O)OC)ccc1OC(F)F`, the INHIBITION is on record as -133%.
To `Cc1noc(C)c1C(=O)N1CCCC(c2c(C)c(=O)nc3n2CCC3)C1` (centres undefined) belongs -105%; to `Cc1c(C)n(Cc2ccccn2)c2nc3c(c(N)c12)CCCCC3`, 23.7%.
Then `CC(NC1(CNS(C)(=O)=O)CCCC1)c1ccccc1` (centres undefined), with 68.9%.
As for `Cc1nc(C)n(CC2CCCN2Cc2cn3ccsc3n2)n1` (centres undefined), the INHIBITION came to -20.5%.
Then `COc1ccc(CN2CCC(C(N)=O)CC2)cc1SC(F)(F)F`, with 63.5%.
To `CC[C@H](C)[C@H](NC(=O)c1ccc(-n2cnnn2)cc1)C(=O)OC` belongs -18.7%; to `Cc1nn(C)c(C)c1C1CCCN1Cc1nc2ccccc2n1C` (centres undefined), 1.9%.
Then `Cc1ccc(CN(CCCN(C)C)Cc2cnc(C)n2C)o1`, with -17.8%; and `CC(=O)NCc1nnc2n1CCN(Cc1cccs1)C2`, with -56.1%; and `CCOCC(=O)NCc1cc(Br)ccc1OC(F)F`, with -119%.
In the case of `COc1cc(OC)cc(N2CCC(NCc3cc[nH]n3)C2)c1` (centres undefined), the INHIBITION is listed as -39.5%.
Take `Cc1ccc(OC2(C(=O)NC(C)Cc3ccncc3)CCNCC2)cc1` (centres undefined): the INHIBITION was -39.1%.
To `Cc1cccc(C)c1OC1CCN(Cc2ccn(C)c(=O)c2)CC1` belongs -30.1%.
Then `CCOC(=O)C1CN(CC2CC2)Cc2ncn(CC)c21` (centres undefined), with 14%; and `COc1ccc(CN2CCCC2)cc1Oc1ccc(NC(C)=O)cc1`, with -44.6%; and `CC(SCCC(=O)NC(N)=O)c1ccc(F)cc1F` (centres undefined), with -47%.
To `CS(=O)(=O)C1(C(=O)NC2CCc3nccn3C2)CCCC1` (centres undefined) belongs -105%; to `CC(C)c1nnc2ccc(N3CCCC(C(=O)Nc4nccs4)C3)nn12` (centres undefined), -58%.
On to `O=C(NCC1(O)CCOC1)NCC1(c2ccccc2Cl)CCC1` (centres undefined), for which the INHIBITION was -90.2%.
On to `O=C(NC1CCC1)[C@@H]1CCO[C@@H]2CCN(CCc3ccccc3)C[C@H]21`, for which the INHIBITION was 36.5%.
`COC(=O)c1ccc(CN(C)C(=O)c2cnsn2)cc1`: the INHIBITION is -39.8%.
To `CCn1ccnc1CN1CCCC1Cn1cc(C)cn1` (centres undefined) belongs 65.6%; to `COCCN(CC1CCCN(C2Cc3ccccc3C2)C1)C(=O)CO` (centres undefined), 59.9%; to `O=C(CCN1CCCC1C1CCCCC1)N1CCc2sccc2C1` (centres undefined), 59.9%.
Regarding `CC1CCCN(CCNC(=O)c2ccn(-c3cccc(F)c3)n2)C1` (centres undefined), the INHIBITION came to 68%.
`Cn1cccc1C(=O)N1CCC2(CCN2c2ncccn2)C1` (centres undefined): the INHIBITION is listed as -28.5%.
`Cc1ccc(C(=O)N2C[C@H]3CCC[C@@]3(COCC3CCOCC3)C2)o1`: the INHIBITION was -35.2%.
Then `c1cc(CNCc2ccnc(N3CCOCC3)c2)c2c(c1)OCO2`, with -31.4%.
To `Cc1nc(CN(C)CC2CCCN2c2cccnn2)oc1C` (centres undefined) belongs -18.6%; to `CN(C)c1nccc(C2CN(c3ccccc3)CCO2)n1` (centres undefined), -40.1%.
Then `Cc1ccnc(N2CCC(NCCOc3ccccc3)CC2)n1`, with 13.8%.
For the compound `CC(=O)N1CCN(CC(C)(O)c2cccc(C(F)(F)F)c2)CC1` (centres undefined), the INHIBITION is recorded as -10.4%.
To `Cc1cc(N(C)CCN(C)C2CCCC2)n2nc(C)cc2n1` belongs 55.7%; to `Cc1noc(C)c1CN1CC[C@H]2OCC[C@@H](C(=O)NCC3CC3)[C@H]2C1`, -48.5%; to `COc1cc(F)ccc1-c1cc(N)ccn1`, 52.7%.
Consider `CC(CNC1CCN(Cc2ccncc2)CC1)c1ccc(F)cc1F` (centres undefined), for which the INHIBITION is 70%.
To `Cc1cccc(CN(Cc2ccccn2)S(=O)(=O)N(C)C)c1` belongs -25.3%.
Consider `COc1ccc(CN)c(OC(F)F)c1`, for which the INHIBITION is -30%.
`COc1ccc(-c2cc(C3CCNCC3)nc(C)n2)cc1`: the INHIBITION is reported as -57.7%.
To `Cc1noc(-c2ccnc(Oc3ccc(CN4CCCC4)cc3C)c2)n1` belongs 53.3%; to `O=C(N[C@H]1CN(c2nc(CO)cs2)C[C@@H]1C1CC1)C1CCCCC1`, -26.4%; to `CCN1CCN(c2ccc(F)cc2C(C)NCc2nc(C)no2)CC1` (centres undefined), 7.98%.
With `Cn1cc(CCC(=O)N2C[C@@H]3CC[C@H]2CN(Cc2ccccc2)C3)cn1`, the INHIBITION is recorded as 14.3%.
To `Cc1ncc(CN2CCc3nc4cc(C(C)(C)C)nn4c(O)c3C2)n1C` belongs -104%.
Then `C=Cc1ccc(CN2C(=O)C3(CCNCC3)Nc3ccccc32)cc1`, with 87.7%.
As to `CCCc1nc(N2CCCN(c3ccncc3)CC2)c2cnn(C)c2n1`, the INHIBITION worked out at 65%.
Then `Cc1cnn(CC2CCCN2Cc2nnc(C3CC3)n2C)c1` (centres undefined), with -100%; and `CN(C)c1ncccc1CNS(=O)(=O)c1ccc(C(N)=O)cc1`, with -34.2%; and `CCOC(=O)Cc1n[nH]c(-c2cncc(Br)c2)n1`, with -109%.
For `Cn1ccc2c(NC(=O)Cn3ncc4c(c3=O)CCCC4)cccc21`, the INHIBITION is given as -90.4%.
Then `COCCCNC(=O)c1cc(C(C)C)nc(N2CCCC2)n1`, with -93.7%; and `CCO[C@H]1CC[C@H]2[C@@H]1OCCN2C(=O)COc1ccccc1`, with -106%; and `Cn1cc(Cl)cc1C(=O)N1CCCN(Cc2ccccc2)CC1`, with 50.9%.
Then `O=C(NC1CCCN(c2ccccc2Cl)C1)c1c[nH]nn1` (centres undefined), with -144%.
Then `O=C(Nc1cccc(N2CCOCC2)c1)N[C@H](CO)c1ccccc1`, with -104%; and `O=C(CCn1cccn1)N1CC[C@@H](c2ccc3ccccc3c2)[C@H](O)C1`, with 15.7%; and `COc1ccc(CN2C[C@@H]3OCCN(CCN4CCCC4)[C@@H]3C2)cc1`, with 64%.
On to `NCc1ccccc1Sc1ccc(O)cc1`, for which the INHIBITION was 56.7%.
In the case of `Cc1ncnc(N2CCCN(c3nc4ccccc4s3)CC2)c1C`, the INHIBITION is recorded as -442%.
For `CCn1cc(CN2CCCC(c3[nH]ncc3-c3ccc(C)cc3)C2)cn1` (centres undefined), the INHIBITION came to 60.9%.
Then `CCCC(=O)N(CCCN1CCOCC1)c1nc2c(Cl)cccc2s1`, with -1.93%.
As for `COc1cn(-c2ccccc2)nc1C(=O)NCCN1CCCC(C)C1` (centres undefined), the INHIBITION is reported as -57.1%.
Turning to `CN(C)CC(=O)N1CCCCC1c1nc(N)ncc1-c1ccccc1` (centres undefined), the INHIBITION was found to be 50.9%.
To `Cc1ccccc1N1CCN(c2nc(N(C)C)nc3c2CCNC3)CC1` belongs 39.1%.
Take `CC(C)(CNC(=O)CCOc1cccc(F)c1)C(N)=O`: the INHIBITION is on record as -172%.
To `Cc1cc(NC(=O)c2ccc(CN3CC[C@H](O)C3)cc2)ccc1F` belongs 21.2%; to `Cc1nn(C)cc1CN(C)C(=O)c1ccncc1`, -130%; to `CN(C)c1cc(C(=O)N2CCCCC2)ccn1`, -78.5%.
Then `CCN(Cc1ccccc1)C(=O)CCN1CC(O)C1`, with -76.9%.
As for `COc1c(CNC2(c3ccc(Cl)cc3)CCC2)c(C)nn1C`, the INHIBITION was found to be 60.5%.
Then `c1cc(CN2CCCC2)ccc1CNc1cncc2nnnn12`, with -31.2%; and `COc1ccc(NC(=O)Cn2nc(C)c(C)cc2=O)cc1`, with 25.5%; and `CSCC(CCO)NC(=O)c1cccc(F)c1Cl` (centres undefined), with 9.25%.
With `CCO[C@H]1C[C@@H](O)C12CCN(C(=O)CC(F)(F)F)CC2`, the INHIBITION was -105%.
To `CC(C)Nc1nc(N2CCCC2)nc2c1CN(C)CC2` belongs 48.5%; to `CC(C)COCCNC1CCN(c2ccccn2)CC1`, 61.2%; to `CN(C)CC(=O)N1C[C@@H]2CC[C@H](Oc3ccccc3)[C@@H]2C1`, 61.8%.
To `O=S(=O)(Nc1ccc(Oc2ccc3c(c2)OCO3)cc1)N1CCCCC1` belongs -59.9%.
Consider `CNc1nccnc1C1CN(C(=O)c2c[nH]cn2)CCO1` (centres undefined), for which the INHIBITION is recorded as -87.7%.
Take `CCCNCc1cn(Cc2ccccc2)nc1-c1cccnc1`: the INHIBITION was 60%.
To `COc1cccc(CNCC2CCN(CC(C)O)CC2)c1OC` (centres undefined) belongs -2.28%; to `O=C1CC2(CCN(CC3CCOC3)CC2)c2ccccc2N1CC1CC1` (centres undefined), 12.4%.
Then `CC(CNC(=O)c1cccnc1)Oc1ccc(F)cc1` (centres undefined), with -61.4%.
For the compound `O=S(=O)(NCCCn1cncn1)c1ccc2c(c1)CCCC2`, the INHIBITION is given as -159%.
For the compound `CC(C)(C)OC(=O)N1CCCc2ccc(NCc3ccon3)cc21`, the INHIBITION came to -31.3%.
Regarding `CC(C)Nc1nc(N2CCCC2)nc2c1CN(c1ncc(F)cn1)CC2`, the INHIBITION is reported as 23.3%.
On to `Cc1cccc(C2CCCCCN2Cc2cn(C)nc2C)c1` (centres undefined), for which the INHIBITION is 35.4%.
Then `CSc1nccc(N2CCC(NCCN3CCOCC3)CC2)n1`, with -47.4%; and `CN(C)C(=O)CC1CC2(CCN(Cc3ccsc3)CC2)c2ccccc21` (centres undefined), with 14.2%; and `CC(NC(=O)Cn1cc(-c2ccccc2)cn1)C1CC1` (centres undefined), with -158%.
On to `Cc1csc2c(N3CCC(NCCCc4ccncc4)CC3)ncnc12`, for which the INHIBITION was determined as 64.6%.
With `Cc1nc(-c2c(C)noc2C)cc(C2CCN(CC(=O)N(C)C)CC2)n1`, the INHIBITION is reported as -74%.
Regarding `CCOc1ccc(N(C)Cc2nnc(C)o2)cc1`, the INHIBITION is on record as 27.1%.
To `CCC(O)(CNCc1ccncc1)c1ccc(Br)cc1` (centres undefined) belongs 8.37%; to `Cc1cc(N2CCCC2)nc(CNS(=O)(=O)Cc2ccccc2)n1`, -63.1%.
